Data as given in the supplement of paper PMC4723716.
± gives the uncertainty stated by the source. Whole data set: some 9,900 compounds, median “viability index relative to DMSO control” near 1, cut for the lowest 2% near 0.85. Shown is part of a subset that was picked to be rich in the lowest values.

Tested on: Plasmodium falciparum NF54 stage V gametocytes
Assay: viability index relative to DMSO control (fraction); higher = less gametocyte killing
Conditions: 2.5 µM, incubation time: 72 h
Procedure, shortened: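 Compound at 2.5 µM was incubated for 72 hr at 37°C under low oxygen with P. falciparum NF54 stage V gametocytes (0.75% gametocytemia, 1.25% hematocrit, 10 µl, serum-free screening medium) in 1,536-well plates. Staining used 3 µl of 2.5 µM MitoTracker Red CMXRos plus 0.13% saponin for one to two hours, and red particles of 20–70 µm2 were counted in one imaged field per well. Each viability index is that count relative to the plate mean of solvent-only wells.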

[1] = library set: Broad Institute DOS

SMILES	viability index [1]	viability index (library set: Broad Institute Blood Stage)
O=C(C[C@@H]1CC[C@@H]2[C@H](COC[C@@H](O)CN2C(=O)c2ccncc2)O1)NCc1cc(F)cc(F)c1	1.05 ± 0.12	–
O=C(Nc1cccc(F)c1)N1CCCCN2[C@H](CO)[C@H](c3ccc(C#Cc4cccnc4)cc3)[C@H]2C1	0.848 ± 0.034	–
O=C(c1ccncc1)N1CC2(C1)[C@H](c1ccccc1)[C@@H](CO)N2CC1CC1	1.08 ± 0.016	–
CN(C)C(=O)c1cccc(-c2ccc3c(c2)[C@H]2[C@H](CCN2Cc2nccs2)[C@@H](CO)N3)c1	1.18 ± 0.023	–
C[C@@H]1CN([C@@H](C)CO)C(=O)c2ccccc2-c2ccccc2CO[C@H]1CN(C)Cc1cccc(C(=O)O)c1	0.987 ± 0.016	–
COc1ccc2c3c([C@@H](CO)N(C[C@]33CN(C3)C(=O)CC3CC3)C(=O)C3CCCC3)n(C)c2c1	0.932 ± 0.021	–
CN(C)C(=O)c1cccc(-c2ccc3c(c2)[C@@H]2[C@@H](CCN2Cc2nccs2)[C@@H](CO)N3)c1	0.785 ± 0.07	–
C[C@H](CO)N1C[C@H](C)[C@H](CN(C)Cc2ccccc2C(F)(F)F)OCc2ccccc2-c2ccccc2C1=O	1 ± 0.015	–
COc1ccc(S(=O)(=O)N(C)C[C@H]2OCCCC[C@@H](C)Oc3ccc(NC(=O)Cc4ccccc4)cc3C(=O)N([C@@H](C)CO)C[C@@H]2C)cc1	1.07 ± 0.17	–
CC(C)(C)S(=O)N1Cc2cc(C(=O)O)nc(-c3cccc(-c4cc5ccccc5o4)c3)c2[C@@H]1CCO (some centres undefined)	1.03 ± 0.023	–
C[C@@H]1CN([C@@H](C)CO)C(=O)c2cc(NC(=O)C3CCCCC3)ccc2O[C@@H](C)CCCCO[C@@H]1CN(C)C(=O)CCC(F)(F)F	1.05 ± 0.025	–
O=C(Nc1cc(F)ccc1F)N1CCCCN2[C@@H](CO)[C@@H](c3ccc(C4=CCCCC4)cc3)[C@@H]2C1	0.818 ± 0.063	–
C[C@H]1CN([C@@H](C)CO)C(=O)Cc2cc(N(C)C)ccc2O[C@@H]1CN(C)C(=O)NC1CCCCC1	0.883 ± 0.058	–
C/C=C/c1ccc([C@H]2[C@H]3CNC[C@@H]2N3S(=O)(=O)c2ccccc2C)cc1	1.04 ± 0.027	–
O=C(c1ccncc1)N1CC(=O)N2[C@H](C1)[C@@H](c1ccc(-c3cccnc3)cc1)[C@@H]2CO	–	0.891 ± 0.059
Cc1noc(C)c1S(=O)(=O)N(C)C[C@H]1OCCCC[C@@H](C)Oc2ccc(N(C)C)cc2C(=O)N([C@H](C)CO)C[C@@H]1C	1.02 ± 0.029	–
O=C(c1ccc(F)cc1)N1C[C@@H]2N[C@H](C1)[C@H]2c1ccc(-c2cccnc2)cc1	1.08 ± 0.12	–
CCC(=O)N1[C@H](CO)[C@H]2c3ccccc3N(S(=O)(=O)c3ccc(F)cc3)C[C@H]21	0.958 ± 0.067	–
CN1C(=O)c2cc(NC(=O)Nc3ccc(Cl)cc3)ccc2OC[C@@H]2O[C@@H](CC(=O)NCCN3CCCCC3)CC[C@H]21	0.838 ± 0.04	–
COc1cccc(S(=O)(=O)N(C)C[C@H]2Oc3cc(Br)ccc3S(=O)(=O)N([C@@H](C)CO)C[C@H]2C)c1	0.978 ± 0.026	–
CN1CCN(C(=O)C[C@H]2CC[C@@H]3[C@H](COC[C@H](O)CN3C(=O)c3ccccc3F)O2)CC1	0.986 ± 0.019	–
